Screens: PubChem BioAssay, several laboratories
NPR2 activator: GC-B (human) receptor activation. HEK293-GC-B cells, CNP EC30, cGMP TR-FRET; 0% at EC30 CNP, 100% saturating CNP. activation, % at 10 µM. hit rate 0.11% among 370,000. AID 1920062;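 active means activation at 10 µM reaching about 35% in either raw or pattern-adjusted values, limit read from the data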
Target sequence (P20594 whole entry, looked up): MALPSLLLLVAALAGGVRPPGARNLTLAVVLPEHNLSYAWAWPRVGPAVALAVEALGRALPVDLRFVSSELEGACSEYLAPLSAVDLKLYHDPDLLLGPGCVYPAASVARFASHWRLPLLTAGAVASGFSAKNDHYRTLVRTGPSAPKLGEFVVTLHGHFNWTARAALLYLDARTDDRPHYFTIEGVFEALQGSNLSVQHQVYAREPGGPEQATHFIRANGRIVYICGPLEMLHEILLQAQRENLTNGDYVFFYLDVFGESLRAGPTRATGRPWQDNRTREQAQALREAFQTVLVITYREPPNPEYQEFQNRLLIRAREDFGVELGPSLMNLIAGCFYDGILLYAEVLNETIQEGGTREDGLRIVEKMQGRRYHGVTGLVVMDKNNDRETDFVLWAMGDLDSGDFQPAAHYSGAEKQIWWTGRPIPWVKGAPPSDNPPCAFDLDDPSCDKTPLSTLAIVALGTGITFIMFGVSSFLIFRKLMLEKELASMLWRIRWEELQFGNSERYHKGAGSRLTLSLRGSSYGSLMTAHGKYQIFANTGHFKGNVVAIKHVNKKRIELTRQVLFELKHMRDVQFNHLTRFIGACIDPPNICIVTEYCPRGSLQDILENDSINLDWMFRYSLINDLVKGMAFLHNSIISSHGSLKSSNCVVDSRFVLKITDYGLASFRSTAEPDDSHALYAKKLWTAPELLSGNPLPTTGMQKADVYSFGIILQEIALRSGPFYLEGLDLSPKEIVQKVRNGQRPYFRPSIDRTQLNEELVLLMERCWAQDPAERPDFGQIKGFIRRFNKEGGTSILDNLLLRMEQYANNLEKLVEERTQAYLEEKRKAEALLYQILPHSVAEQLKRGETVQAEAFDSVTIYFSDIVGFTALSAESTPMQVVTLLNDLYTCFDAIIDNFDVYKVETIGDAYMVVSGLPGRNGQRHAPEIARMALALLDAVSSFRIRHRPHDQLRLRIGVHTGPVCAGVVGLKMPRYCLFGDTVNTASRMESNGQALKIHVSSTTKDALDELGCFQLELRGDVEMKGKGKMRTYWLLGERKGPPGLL
HDAC3 inhib: inhibitors of human histone deacetylase 3 | inhibition, % at 8.3 µM | recombinant HDAC3, fluorogenic peptide/trypsin coupled, fluorescence | O15379 | hit rate 0.15% among 320,000 | AID 2718; in the data active means inhibition above about 26%, passing the limit was not always enough
NPR1 activator: GC-A (human) enzyme activation; HEK293 GC-A cells, cGMP TR-FRET, EC30 ANP; 0% at EC30 ANP, 100% saturating ANP; P16066; activation, % at 10 µM; hit rate 0.14% among 370,000; in the data active means activation above about 40%
ALR H2O2 inh: inhibitors of human sulfhydryl oxidase ALR. P55789. purified ALR, DTT oxidation, H2O2 HRP-luminol luminescence. inhibition, % (test concentration not listed). hit rate 3.8% among 290,000. AID 485317;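 active means mean replicate inhibition above about 79%, with every replicate also reaching it, limit read from the data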
Starred values were filed as active, the others as inactive. This is one part of a sample in which hits are shown more often than they occur.

Results for Cc1noc(C)c1C(=O)N1CCC(n2nnc3ncccc32)CC1 ?
NPR2 activator: 3; NPR1 activator: 2

What do the screens show for `CCC(NC(=O)Cc1c(C)c2ccc(OC)c(C)c2oc1=O)C(=O)NC(Cc1ccc(Cl)cc1)C(=O)O` (centres undefined)?
NPR2 activator: 6; HDAC3 inhib: -48; NPR1 activator: 1; ALR H2O2 inh: -4

How did Cc1cc(S(=O)(=O)Nc2c(C(=O)O)[nH]c3ccccc23)ccc1F do in these assays?
NPR2 activator: 4; HDAC3 inhib: 0; NPR1 activator: 3

Results for CCCCN(C)S(=O)(=O)c1ccc(C(=O)Nc2nnc(-c3ccco3)o2)cc1 ?
NPR2 activator: -4; HDAC3 inhib: -5; NPR1 activator: -1; ALR H2O2 inh: 84*

How did COC(OC)c1nc(SCC(=O)Nc2cccc(Cl)c2)ncc1C(=O)O do in these assays?
NPR2 activator: -2; HDAC3 inhib: 1; NPR1 activator: -1; ALR H2O2 inh: 99*

What do the screens show for `Cc1ccc(/C=N/Nc2ncc(Cl)cc2Cl)s1`?
NPR2 activator: -6; HDAC3 inhib: -4; NPR1 activator: 0; ALR H2O2 inh: 1

Results for COc1ccc(S(=O)(=O)Nc2ccc3c(c2)[C@H]2C[C@H](CC(=O)NCC4CC4)O[C@@H](CO)[C@H]2O3)cc1 ?
NPR2 activator: 3; NPR1 activator: 7

How did COC(C(=O)N/N=C(\C)c1ccc(C)cc1)c1ccccc1 (centres undefined) do in these assays?
NPR2 activator: 6; HDAC3 inhib: 6; NPR1 activator: 3; ALR H2O2 inh: -12

How did COc1ccc(C(=O)N/N=C/c2sc3ccccc3c2O)cc1 do in these assays?
HDAC3 inhib: 10; ALR H2O2 inh: 81*

Results for CCOC(=O)CSc1n[nH]c(NC(=O)NC(C)C)n1 ?
NPR2 activator: -2; HDAC3 inhib: -11; NPR1 activator: 1; ALR H2O2 inh: -13

Results for Cc1ccc(C(=O)Sc2cccccc2=O)cc1 ?
NPR2 activator: -1; HDAC3 inhib: 19; NPR1 activator: 15; ALR H2O2 inh: 99*

What do the screens show for `O=C(CNC(=O)c1ccccn1)N/N=C/c1ccc2c(c1)OCO2`?
NPR2 activator: 7; HDAC3 inhib: 0; NPR1 activator: -2; ALR H2O2 inh: 72

How did COCCNC(=O)CS(=O)Cc1nc(-c2ccccc2C)oc1C (centres undefined) do in these assays?
NPR2 activator: 2; HDAC3 inhib: 1; NPR1 activator: 5; ALR H2O2 inh: 98*

What do the screens show for `Cn1cnc2cc(NCc3ccccc3O)ccc21`?
NPR2 activator: -3; HDAC3 inhib: 0; NPR1 activator: -3; ALR H2O2 inh: 87*

Results for Cc1ccc(C)c(-n2cc[nH]c2=S)c1 ?
NPR2 activator: 6; HDAC3 inhib: 2; NPR1 activator: 2; ALR H2O2 inh: 35

Results for CCOC(=O)c1[nH]c(C)c(C(=O)NC2CCCCCC2)c1C ?
NPR2 activator: 2; HDAC3 inhib: -2; NPR1 activator: 3; ALR H2O2 inh: -5

What do the screens show for `Cn1nc(C(=O)N2CCN(C(c3ccccc3)c3ccccc3)CC2)c2ccccc2c1=O`?
NPR2 activator: -9; HDAC3 inhib: 3; NPR1 activator: -1; ALR H2O2 inh: -9

What do the screens show for `COc1ccc2c(c1)c(C(=O)N/N=C/c1ccc(O)c(O)c1)c(C)n2C`?
NPR2 activator: -5; HDAC3 inhib: 5; NPR1 activator: -2; ALR H2O2 inh: 100*

How did CC1CC2=C(C(=O)O1)C(c1ccccc1)Nc1ccccc1N2 (centres undefined) do in these assays?
NPR2 activator: -4; HDAC3 inhib: 0; NPR1 activator: -7; ALR H2O2 inh: 98*

How did COc1ccc(-n2nc(C(=O)NCC(=O)NCc3ccc(F)cc3)c3ccccc3c2=O)cc1 do in these assays?
NPR2 activator: -4; HDAC3 inhib: 2; NPR1 activator: -4; ALR H2O2 inh: 2

What do the screens show for `CC1(NC(=O)Nc2cc([N+](=O)[O-])ccc2O)CCS(=O)(=O)C1` (centres undefined)?
NPR2 activator: -3; HDAC3 inhib: 0; NPR1 activator: -2; ALR H2O2 inh: 11

What do the screens show for `COc1cc(OC)cc(-c2nnc(NC(=O)CCS(=O)(=O)c3ccc(C)cc3)o2)c1`?
NPR2 activator: -2; HDAC3 inhib: -2; NPR1 activator: -3; ALR H2O2 inh: -3

What do the screens show for `CN1CCCC1=Nc1ccccc1`?
NPR2 activator: 6; NPR1 activator: 3

How did COc1ccc(N(C)S(=O)(=O)c2cccc(C(=O)NC3CCC(C)CC3)c2)cc1 (centres undefined) do in these assays?
NPR2 activator: 2; HDAC3 inhib: 7; NPR1 activator: -5; ALR H2O2 inh: 2

Results for NC(=O)NC1CCCc2c1[nH]c1ccc(Cl)cc21 (centres undefined) ?
NPR2 activator: -4; HDAC3 inhib: 5; NPR1 activator: 1; ALR H2O2 inh: 98*

Results for COc1cc(C=Nn2c(-c3cc(-c4ccccc4)n[nH]3)n[nH]c2=S)ccc1OC(C)=O ?
NPR2 activator: -16; NPR1 activator: -2

How did CC(=O)Oc1ccc(C(=O)Nc2ccc(S(=O)(=O)N3CCOCC3)cc2)cc1 do in these assays?
NPR2 activator: 3; HDAC3 inhib: 2; NPR1 activator: 1; ALR H2O2 inh: -3

Results for CCN(CC)c1ccc(NC(=O)COC(=O)/C=C/c2nc3ccccc3s2)cc1 ?
NPR2 activator: -3; HDAC3 inhib: 2; NPR1 activator: -3; ALR H2O2 inh: 99*

How did Cc1ccc(S(=O)(=O)Nc2ccc(C(OC(=O)c3ccccc3[N+](=O)[O-])(C(F)(F)F)C(F)(F)F)cc2)cc1 do in these assays?
NPR2 activator: -4; HDAC3 inhib: 31*; NPR1 activator: 0; ALR H2O2 inh: -5

Results for CCCc1cc(=O)[nH]c(SCC(=O)c2cc(C)n(C3CC3)c2C)n1 ?
NPR2 activator: 10; HDAC3 inhib: -7; NPR1 activator: -3; ALR H2O2 inh: 2

Results for Oc1ccc(/C=N/NC(=S)Nc2cccnc2)cc1O ?
NPR2 activator: -4; HDAC3 inhib: 11; NPR1 activator: -5; ALR H2O2 inh: 99*

What do the screens show for `c1ccc(CSc2ncn(-c3ccccc3)n2)cc1`?
NPR2 activator: -9; HDAC3 inhib: 2; NPR1 activator: -6; ALR H2O2 inh: -2

What do the screens show for `CCOc1ccc(C2NC(=O)C(C#N)=C(S)N2c2ccc(OC)cc2)cc1OC` (centres undefined)?
NPR2 activator: 1; HDAC3 inhib: 3; NPR1 activator: 4; ALR H2O2 inh: 97*

Results for COc1ccc(NC(=O)C2C3C=CC4(O3)C2C(=O)N(CCN2CCCCC2)C4C(=O)NC2CCCC(C)C2C)cc1 (centres undefined) ?
NPR2 activator: 2; HDAC3 inhib: -2; NPR1 activator: -4; ALR H2O2 inh: -4

How did O=C(c1ccccc1)N(Nc1ccccc1)c1ccccc1 do in these assays?
NPR2 activator: -12; HDAC3 inhib: -1; NPR1 activator: -10; ALR H2O2 inh: 76*

Results for CC1CCCN(C(=O)COC(=O)c2ccc3[nH]c4c(c3c2)CCCC4)C1 (centres undefined) ?
NPR2 activator: 7; HDAC3 inhib: -5; NPR1 activator: 0; ALR H2O2 inh: -4

How did C=CCn1c(=O)c2ccccc2n2c(SCc3csc(-c4ccccc4)n3)nnc12 do in these assays?
NPR2 activator: -8; HDAC3 inhib: -7; NPR1 activator: -14; ALR H2O2 inh: 99*

Results for CC(=O)NS(=O)(=O)c1ccc(NC(=O)c2cc(-c3ccc(C)cc3)nc3ccccc23)cc1 ?
NPR2 activator: -1; HDAC3 inhib: 4; NPR1 activator: -4; ALR H2O2 inh: 98*
